PubChem BioAssay (Tox21)
A number with no mark means an inactive call. Results filed as inconclusive are left out. A call without a number means that no potency is given here. The source made the active and inactive calls. Unless noted, the call rests on the fitted dose curve; in most records, active means well fitted curve in the direction sought with a large enough effect in the repeat runs; inconclusive means weak or mixed curves; inactive means no such curve, though single readings can be large; an effect the other way counts as inactive or inconclusive.

What was measured:
[1] = qHTS assay to identify small molecule agonists of the androgen receptor (AR) signaling pathway in the presence of an antagonist - cell viability counter screen (AID 1259379); further: nearly all actives have a fitted effect of over 25% in size; further: potency means the concentration at half of the fitted maximal effect
Procedure, shortened: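 Each compound was tested at 15 concentrations on MDA-kb2 cells in the presence of 3.0uM nilutamide. Viability was measured by CellTiter-Fluor fluorescence after a 16 hr incubation at 37C in a CO2-free atmosphere.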

[2] = qHTS assay to identify small molecule agonists of the estrogen receptor beta (ER-beta) signaling pathway - cell viability counter screen (AID 1259380); further: nearly all actives have a fitted effect of over 30% in size; further: potency means the concentration at half of the fitted maximal effect
Procedure, shortened: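 Compounds dissolved in DMSO were pin-transferred onto ER-beta-UAS-bla HEK293T cells that had settled 6 hr, and exposure ran 16 hr at 37C. Following the reporter read, CellTiter-Glo luminescence after 30 min at room temperature indicated cytotoxicity.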

[3] = target: Androgen receptor (Homo sapiens) (UniProt P10275); assay: qHTS assay to identify small molecule agonists of the androgen receptor (AR) signaling pathway in the presence of an antagonist (AID 1259381; calls by dose curve; further: nearly all actives have a fitted effect of over 15% in size; further: potency means the concentration at half of the fitted maximal effect)
Chain of Androgen receptor (Homo sapiens) (P10275 whole entry, looked up): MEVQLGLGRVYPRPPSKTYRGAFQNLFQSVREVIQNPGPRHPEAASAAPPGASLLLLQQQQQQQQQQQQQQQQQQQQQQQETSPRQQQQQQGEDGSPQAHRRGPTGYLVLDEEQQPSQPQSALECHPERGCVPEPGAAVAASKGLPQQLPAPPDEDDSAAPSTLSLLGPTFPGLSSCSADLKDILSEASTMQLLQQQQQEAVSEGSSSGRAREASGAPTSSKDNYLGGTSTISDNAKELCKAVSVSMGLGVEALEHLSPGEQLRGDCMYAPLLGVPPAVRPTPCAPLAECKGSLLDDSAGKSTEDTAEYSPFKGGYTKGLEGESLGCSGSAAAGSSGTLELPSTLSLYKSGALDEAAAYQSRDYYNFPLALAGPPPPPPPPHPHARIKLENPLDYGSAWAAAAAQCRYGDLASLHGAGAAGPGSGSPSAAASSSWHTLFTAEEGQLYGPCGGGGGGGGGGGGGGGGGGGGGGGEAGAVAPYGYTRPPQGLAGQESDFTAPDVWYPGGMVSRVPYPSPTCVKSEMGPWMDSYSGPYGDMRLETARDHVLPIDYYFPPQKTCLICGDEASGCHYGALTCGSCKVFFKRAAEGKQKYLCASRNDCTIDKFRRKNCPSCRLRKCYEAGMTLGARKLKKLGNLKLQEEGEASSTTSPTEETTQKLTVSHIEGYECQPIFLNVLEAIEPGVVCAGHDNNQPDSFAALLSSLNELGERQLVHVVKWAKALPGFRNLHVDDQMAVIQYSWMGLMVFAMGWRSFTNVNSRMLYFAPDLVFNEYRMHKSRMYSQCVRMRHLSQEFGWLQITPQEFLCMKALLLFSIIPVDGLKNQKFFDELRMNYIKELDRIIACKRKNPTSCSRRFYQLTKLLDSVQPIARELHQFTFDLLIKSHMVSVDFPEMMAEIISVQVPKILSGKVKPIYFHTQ
Procedure, shortened: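 Plated MDA-kb2 cells (3,000/well) were pre-incubated 5hr, given nilutamide (3.0uM final) or buffer, then dosed with compounds in DMSO at 15 concentrations. Luciferase activity was quantified by luminescence after 16hr at 37C.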

[4] = qHTS assay to identify small molecule antagonists of the estrogen receptor beta (ER-beta) signaling pathway - cell viability counter screen (AID 1259382); further: nearly all actives have a fitted effect of over 55% in size; further: potency means the concentration at half of the fitted maximal effect
Procedure, shortened: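 CellTiter-Glo ATP luminescence measured after the LiveBLAzer read in the same wells; ER-beta-UAS-bla HEK293T cells, 16 hr compound treatment with 1nM 17-beta-estradiol agonist at 37C, 5% CO2.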

[5] = target: Estrogen receptor (Homo sapiens) (UniProt P03372); assay: qHTS assay to identify small molecule agonists of the estrogen receptor alpha (ER-alpha) signaling pathway in the presence of an antagonist (AID 1259383; calls by dose curve; further: top concentration of the series differs between compounds; nearly all actives have a fitted effect of over 15% in size)
Chain of Estrogen receptor (Homo sapiens) (P03372 whole entry, looked up): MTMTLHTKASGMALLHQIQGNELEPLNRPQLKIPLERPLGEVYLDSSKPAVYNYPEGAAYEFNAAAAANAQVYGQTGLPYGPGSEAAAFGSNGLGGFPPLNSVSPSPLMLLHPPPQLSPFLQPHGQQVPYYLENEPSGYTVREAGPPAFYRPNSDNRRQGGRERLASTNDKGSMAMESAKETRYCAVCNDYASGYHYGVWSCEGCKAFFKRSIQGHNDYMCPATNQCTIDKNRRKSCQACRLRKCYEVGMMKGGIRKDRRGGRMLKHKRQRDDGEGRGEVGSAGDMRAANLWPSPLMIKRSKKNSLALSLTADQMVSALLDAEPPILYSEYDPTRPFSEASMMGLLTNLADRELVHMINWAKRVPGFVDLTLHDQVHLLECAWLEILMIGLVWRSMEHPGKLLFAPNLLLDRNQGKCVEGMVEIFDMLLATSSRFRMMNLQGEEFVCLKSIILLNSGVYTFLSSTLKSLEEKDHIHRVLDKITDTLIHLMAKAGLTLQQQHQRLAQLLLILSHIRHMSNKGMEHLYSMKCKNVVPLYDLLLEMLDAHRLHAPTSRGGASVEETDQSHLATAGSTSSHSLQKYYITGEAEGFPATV
Procedure, shortened: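 Luminescent ERE-luciferase reporter, VM7Luc4E2 cells (endogenous ER-alpha); 10.0nM ICI-182,780 final; 15-point compound titration; 22hr at 37C; ONE-Glo, 30min RT.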

[6] = qHTS assay to identify small molecule agonists or antagonists of the thyroid stimulating hormone receptor (TSHR) signaling pathway - wild type cell line counter screen (AID 1259384; calls by dose curve)
Procedure, shortened: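 Wild-type Hek293 cells, 800/well, 18 h at 37C, then compound with Ro20-1724 for 30 min RT. cAMP by HTRF (cAMP-d2/anti-cAMP cryptate), 1 h RT, fluorescence read. 15 concentrations, triplicates.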

[7] = target: Thyrotropin receptor (Homo sapiens) (UniProt P16473); assay: qHTS assay to identify small molecule antagonists of the thyroid stimulating hormone receptor (TSHR) signaling pathway (AID 1259385; calls by dose curve; further: nearly all actives have a fitted effect of over 20% in size)
Chain of Thyrotropin receptor (Homo sapiens) (P16473 whole entry, looked up): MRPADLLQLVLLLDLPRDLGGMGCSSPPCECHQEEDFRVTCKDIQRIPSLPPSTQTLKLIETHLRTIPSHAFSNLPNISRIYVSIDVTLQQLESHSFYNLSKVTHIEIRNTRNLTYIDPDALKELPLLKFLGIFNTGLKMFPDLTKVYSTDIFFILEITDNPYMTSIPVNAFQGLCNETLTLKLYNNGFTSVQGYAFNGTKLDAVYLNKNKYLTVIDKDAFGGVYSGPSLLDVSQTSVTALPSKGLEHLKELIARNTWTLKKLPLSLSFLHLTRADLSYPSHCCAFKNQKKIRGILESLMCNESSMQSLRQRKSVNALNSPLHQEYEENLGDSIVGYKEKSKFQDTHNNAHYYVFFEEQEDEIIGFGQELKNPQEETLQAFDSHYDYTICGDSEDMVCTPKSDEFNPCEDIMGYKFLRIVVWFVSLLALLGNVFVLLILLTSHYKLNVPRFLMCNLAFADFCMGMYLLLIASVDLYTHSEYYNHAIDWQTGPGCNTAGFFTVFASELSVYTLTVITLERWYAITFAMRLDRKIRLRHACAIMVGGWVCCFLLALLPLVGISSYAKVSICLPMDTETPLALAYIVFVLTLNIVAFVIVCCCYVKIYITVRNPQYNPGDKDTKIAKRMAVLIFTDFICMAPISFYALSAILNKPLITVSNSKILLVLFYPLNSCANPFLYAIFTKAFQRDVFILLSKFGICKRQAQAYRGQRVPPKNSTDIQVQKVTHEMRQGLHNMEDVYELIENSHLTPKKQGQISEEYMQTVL
Procedure, shortened: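 TSHR-HEK293 cells (800/well) plated 18 h, then compounds with Ro20-1724 and TSH at 1.5 ng/mL final, 30 min at room temperature. cAMP quantified by HTRF (cAMP-d2/anti-cAMP-cryptate, 1 h); 15 concentrations in triplicate.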

[8] = qHTS assay to identify small molecule agonists of the estrogen receptor alpha (ER-alpha) signaling pathway in the presence of an antagonist - cell viability counter screen (AID 1259386);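 further: cells exposed to compounds for 22 h at 37 °C before the viability read; nearly all actives have a fitted effect of over 30% in size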; further: potency means the concentration at half of the fitted maximal effect
Procedure, shortened: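 Using estrogen-depleted VM7Luc4E2 cells, the 15-concentration compound series was applied together with 10.0nM ICI-182,780 and incubated 22hr at 37C/5% CO2. Cell viability was then scored by CellTiter-Fluor.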

[9] = target: Progesterone receptor (Homo sapiens) (UniProt P06401); assay: qHTS assay to identify small molecule agonists of the progesterone receptor (PR) signaling pathway (AID 1346784; calls by dose curve; further: nearly all actives have a fitted effect of over 30% in size)
Chain of Progesterone receptor (Homo sapiens) (P06401 whole entry, looked up): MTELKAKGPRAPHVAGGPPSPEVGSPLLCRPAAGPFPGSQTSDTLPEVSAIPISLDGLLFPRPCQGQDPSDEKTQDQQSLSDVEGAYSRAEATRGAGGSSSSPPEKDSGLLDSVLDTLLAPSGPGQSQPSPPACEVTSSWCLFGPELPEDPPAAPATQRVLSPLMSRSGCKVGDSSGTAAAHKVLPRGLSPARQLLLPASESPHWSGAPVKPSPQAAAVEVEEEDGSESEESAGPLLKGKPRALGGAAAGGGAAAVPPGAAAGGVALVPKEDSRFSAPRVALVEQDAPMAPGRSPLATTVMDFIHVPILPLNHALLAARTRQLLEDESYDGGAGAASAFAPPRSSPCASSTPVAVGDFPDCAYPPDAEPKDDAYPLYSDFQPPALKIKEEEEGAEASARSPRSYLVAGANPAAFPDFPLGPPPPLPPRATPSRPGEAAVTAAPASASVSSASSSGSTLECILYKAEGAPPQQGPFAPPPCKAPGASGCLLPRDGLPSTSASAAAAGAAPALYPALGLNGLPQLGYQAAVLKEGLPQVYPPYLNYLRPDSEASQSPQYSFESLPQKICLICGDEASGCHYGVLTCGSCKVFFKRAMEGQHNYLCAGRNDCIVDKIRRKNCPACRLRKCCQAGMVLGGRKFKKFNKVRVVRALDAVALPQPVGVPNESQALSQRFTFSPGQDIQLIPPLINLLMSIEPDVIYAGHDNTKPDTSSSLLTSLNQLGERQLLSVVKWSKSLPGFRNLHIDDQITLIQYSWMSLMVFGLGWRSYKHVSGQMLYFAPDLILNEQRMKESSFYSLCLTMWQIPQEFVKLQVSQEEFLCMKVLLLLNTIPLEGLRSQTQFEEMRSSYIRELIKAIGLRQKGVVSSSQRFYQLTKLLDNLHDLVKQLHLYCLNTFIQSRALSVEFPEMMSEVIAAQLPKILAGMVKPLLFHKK
Procedure, shortened: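 Compounds were tested for PR agonism in HEK 293T cells bearing a beta-lactamase gene under UAS control. Treatment lasted 16 hr at 37C; signal came from fluorescence of a FRET substrate.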

[10] = target: Progesterone receptor (Homo sapiens) (UniProt P06401); assay: qHTS assay to identify small molecule antagonists of the progesterone receptor (PR) signaling pathway (AID 1346795; active means well fitted inhibition curve with a large enough effect in the signal ratio in the repeat runs, not every such curve was filed as active; the % refers to the signal ratio)
Procedure, shortened: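 In HEK293T cells bearing the PR-UAS-bla reporter, compound effects on promegestone-driven (1 nM) beta-lactamase expression are assessed after 16 hr using a fluorescent FRET substrate incubated 2 hr at room temperature.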

[11] = qHTS assay to identify small molecule antagonists of the progesterone receptor (PR) signaling pathway - cell viability counter screen (AID 1346798); further: series mostly up to about 92 µM; nearly all actives have a fitted effect of over 50% in size
Procedure, shortened: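 Following a 4 hr attachment, PR-UAS-bla HEK293T cells in charcoal-stripped FBS medium were exposed to compounds with R5020 for 16 hr; CellTiter-Glo was added and luminescence read after 30 min at room temperature.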

[12] = qHTS assay to identify small molecule agonists of the progesterone receptor (PR) signaling pathway - cell viability counter screen (AID 1346799; calls by dose curve; further: nearly all actives have a fitted effect of over 45% in size; further: potency means the concentration at half of the fitted maximal effect)
Procedure, shortened: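 Here, 3,000 PR-UAS-bla HEK293T cells per well were treated with compounds for 16 hr after a 6 hr preincubation at 37C and 5% CO2; cell viability is the CellTiter-Glo luminescence signal.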

[13] = qHTS assay to identify small molecule antagonists of the TGF-beta/Smad signaling pathway - cell viability counter screen (AID 1346824); further: nearly all actives have a fitted effect of over 50% in size
Procedure, shortened: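 SBE-bla HEK 293T cells, incubated overnight, then compound plus 0.25 ng/mL TGF-beta1 (stock added) for 5 hr at 37 C. Viability was read in the same wells by CellTiter-Glo luminescence after 30 min at room temperature.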

[14] = qHTS assay to identify small molecule agonists of the TGF-beta/Smad signaling pathway (AID 1346859; active means well fitted activation curve with a large enough effect in the signal ratio in the repeat runs, not every such curve was filed as active; the % refers to the signal ratio; further: series mostly up to about 77 µM)
Procedure, shortened: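 Each well held 4,000 SBE-bla HEK 293T cells incubated overnight before compound addition; 5 hr later the cleavable FRET substrate went on for 2 hr at room temperature, and fluorescence was read at two emissions.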

[15] = target: Thyrotropin-releasing hormone receptor (Homo sapiens) (UniProt P34981); assay: qHTS assay to identify small molecule antagonists of the thyrotropin-releasing hormone receptor (TRHR) signaling pathway (AID 1346877; active means well fitted inhibition curve with a large enough effect in the repeat runs, not every such curve was filed as active; further: series mostly up to about 51 µM)
Chain of Thyrotropin-releasing hormone receptor (Homo sapiens) (P34981 whole entry, looked up): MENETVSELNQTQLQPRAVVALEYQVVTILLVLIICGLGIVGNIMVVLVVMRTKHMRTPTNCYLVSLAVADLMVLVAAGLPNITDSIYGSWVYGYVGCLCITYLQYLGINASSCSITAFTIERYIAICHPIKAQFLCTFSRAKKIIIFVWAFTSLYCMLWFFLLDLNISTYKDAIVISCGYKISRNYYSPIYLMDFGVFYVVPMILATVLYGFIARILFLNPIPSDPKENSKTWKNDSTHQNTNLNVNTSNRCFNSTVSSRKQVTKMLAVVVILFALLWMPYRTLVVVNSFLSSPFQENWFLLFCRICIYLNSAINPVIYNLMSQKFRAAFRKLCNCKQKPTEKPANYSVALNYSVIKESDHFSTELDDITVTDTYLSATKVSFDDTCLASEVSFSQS
Procedure, shortened: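 Calcium signal in dye-loaded TRHR/HEK293 cells; compounds added 5 min before TRH (1 nM final); fluorescence monitored 3 min at 1 s steps.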

[16] = target: Thyrotropin-releasing hormone receptor (Homo sapiens) (UniProt P34981); assay: qHTS assay to identify small molecule agonists of the thyrotropin-releasing hormone receptor (TRHR) signaling pathway (AID 1346891; calls by dose curve; further: series mostly up to about 58 µM)
Procedure, shortened: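 Screening of agonists relied on calcium signalling in HEK293 cells expressing human TRHR: dye loading 2 h at 37 °C preceded compound addition and a 3-min fluorescence time course.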

[17] = Human pregnane X receptor (PXR) small molecule agonists, qHTS cell viability counter screen (AID 1346977); further: nearly all actives have a fitted effect of over 50% in size; further: potency means the concentration at half of the fitted maximal effect
Procedure, shortened: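 Tox21 qHTS format; PXR-Luc HepG2, 2,000/well, charcoal-stripped FBS 5%. Cpd exposure 24hr. Read: CellTiter-Fluor fluorescence, multiplexed with luciferase.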

[18] = Caspase-3/7 induction in HepG2 cells by small molecules, qHTS assay (AID 1346978); further: nearly all actives have a fitted effect of over 15% in size; further: potency means the concentration at half of the fitted maximal effect
Procedure, shortened: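 Wild-type HepG2 cells, 2,000/well, settled 5 hr at 37 C and 5% CO2, then compound-treated for 17 hr; caspase-3/7 activity read by luminescent Caspase-Glo 3/7 after 30 min at room temperature.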

[19] = Caspase-3/7 induction in CHO-K1 cells by small molecules, qHTS cell viability counter screen (AID 1346979); further: nearly all actives have a fitted effect of over 35% in size; further: potency means the concentration at half of the fitted maximal effect
Procedure, shortened: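 CellTiter-Fluor viability check, qHTS format: wild-type CHO-K1, 16hr compound treatment, 1hr reagent incubation, fluorescence read.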

[20] = qHTS assay to identify small molecule agonists of the TGF-beta/Smad signaling pathway - cell viability counter screen (AID 1346829); further: top concentration of the series differs between compounds; nearly all actives have a fitted effect of over 45% in size
Procedure, shortened: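 Same-well cytotoxicity: CellTiter-Glo added after the 2 hr room-temperature beta-lactamase substrate step, luminescence measured 30 min later; cells had 5 hr of compound at 37 C.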

Q: Which Potency [1] does the source give for `Cc1c[nH]c(=O)[nH]c1=O` here?
A: inactive

Q: And the Potency [2]?
A: inactive

Q: What about the Potency [3] of the same compound?
A: inactive

Q: And the Potency [4]?
A: inactive

Q: And the Potency [5]?
A: inactive

Q: And the Potency [6]?
A: inactive

Q: What about the Potency [7] of the same compound?
A: inactive

Q: And the Potency [8]?
A: inactive

Q: And the outcome [9]?
A: inactive

Q: And the Potency [10]?
A: inactive

Q: What about the Potency [11] of the same compound?
A: inactive

Q: And the Potency [12]?
A: inactive

Q: And the Potency [13]?
A: inactive

Q: And the outcome [14]?
A: inactive

Q: And the Potency [15]?
A: inactive

Q: And the Potency [16]?
A: inactive

Q: And the Potency [17]?
A: inactive

Q: And the Potency [18]?
A: inactive

Q: What about the Potency [19] of the same compound?
A: inactive

Q: With `Cc1cc(F)ccc1-c1cc(N2CC[C@@H](O)[C@H]2CO)ncc1N(C)C(=O)C(C)(C)c1cc(C(F)(F)F)cc(C(F)(F)F)c1` as the compound, how does the Potency [1] read?
A: 53.6 µM (active)

Q: What about the Potency [2] of the same compound?
A: 47.8 µM (active)

Q: What about the Potency [3] of the same compound?
A: inactive

Q: What about the Potency [4] of the same compound?
A: 53.6 µM (active)

Q: What about the Potency [5] of the same compound?
A: inactive

Q: And the Potency [6]?
A: inactive

Q: And the Potency [7]?
A: inactive

Q: And the Potency [8]?
A: inactive

Q: What about the Potency [11] of the same compound?
A: inactive

Q: And the Potency [13]?
A: inactive

Q: And the Potency [15]?
A: inactive

Q: What about the Potency [17] of the same compound?
A: 38 µM (active)

Q: And the Potency [18]?
A: 38 µM (active)

Q: What about the Potency [19] of the same compound?
A: 24 µM (active)

Q: With `CSc1nnc(C(C)(C)C)c(=O)[nH]1` as the compound, how does the Potency [1] read?
A: inactive

Q: And the Potency [2]?
A: inactive

Q: What about the Potency [3] of the same compound?
A: inactive

Q: And the Potency [4]?
A: inactive

Q: What about the Potency [5] of the same compound?
A: inactive

Q: What about the Potency [8] of the same compound?
A: inactive

Q: And the outcome [9]?
A: inactive

Q: And the Potency [13]?
A: inactive

Q: What about the Potency [20] of the same compound?
A: inactive

Q: And the outcome [14]?
A: inactive

Q: What about the Potency [15] of the same compound?
A: inactive

Q: And the Potency [16]?
A: inactive

Q: And the Potency [17]?
A: inactive

Q: And the Potency [18]?
A: inactive

Q: Which Potency [1] does the source give for `Cc1ccc(N=Nc2c(O)ccc3ccccc23)c(C)c1` here?
A: 13.3 µM (active)

Q: What about the Potency [2] of the same compound?
A: inactive

Q: And the Potency [3]?
A: 0.335 µM (active)

Q: What about the Potency [5] of the same compound?
A: inactive

Q: What about the Potency [6] of the same compound?
A: inactive

Q: What about the Potency [7] of the same compound?
A: inactive

Q: And the Potency [8]?
A: 7.5 µM (active)

Q: What about the outcome [9] of the same compound?
A: inactive

Q: And the Potency [11]?
A: inactive

Q: And the Potency [12]?
A: inactive

Q: And the Potency [13]?
A: inactive

Q: What about the Potency [20] of the same compound?
A: inactive

Q: What about the outcome [14] of the same compound?
A: inactive

Q: What about the Potency [15] of the same compound?
A: inactive

Q: And the Potency [16]?
A: inactive

Q: And the Potency [18]?
A: inactive

Q: What about the Potency [19] of the same compound?
A: 7.5 µM (active)

Q: What does the source list for `Cn1c(=O)[nH]c2ncn(C)c2c1=O`?
A: Potency [1]: inactive; Potency [2]: inactive; Potency [3]: inactive; Potency [4]: inactive; Potency [5]: inactive; Potency [7]: inactive; Potency [8]: inactive; outcome [9]: inactive; Potency [11]: inactive; Potency [12]: inactive; Potency [20]: inactive; Potency [15]: inactive; Potency [16]: inactive; Potency [17]: inactive; Potency [18]: inactive; Potency [19]: inactive

Q: Which results are given for `Nc1cc([N+](=O)[O-])ccc1Cl`?
A: Potency [1]: inactive; Potency [2]: inactive; Potency [3]: inactive; Potency [4]: inactive; Potency [6]: inactive; Potency [7]: inactive; Potency [8]: inactive; outcome [9]: inactive; Potency [11]: inactive; Potency [12]: inactive; Potency [13]: inactive; Potency [20]: inactive; Potency [17]: inactive; Potency [18]: inactive; Potency [19]: inactive

Q: For `CC(=O)[C@]1(O)Cc2c(O)c3c(c(O)c2[C@@H](O[C@H]2C[C@H](N)[C@H](O)[C@H](C)O2)C1)C(=O)c1ccccc1C3=O`, which Potency [1] is on record?
A: 9.44 µM (active)

Q: And the Potency [2]?
A: 2.66 µM (active)

Q: And the Potency [3]?
A: inactive

Q: What about the Potency [4] of the same compound?
A: inactive

Q: And the Potency [5]?
A: inactive

Q: What about the Potency [8] of the same compound?
A: 18.8 µM (active)

Q: And the Potency [11]?
A: inactive

Q: And the Potency [12]?
A: 1.33 µM (active)

Q: What about the Potency [13] of the same compound?
A: inactive

Q: What about the Potency [15] of the same compound?
A: inactive

Q: And the Potency [16]?
A: inactive

Q: And the Potency [17]?
A: 2.66 µM (active)

Q: What about the Potency [18] of the same compound?
A: 2.11 µM (active)

Q: What about the Potency [19] of the same compound?
A: 11.9 µM (active)

Q: For `O=C1OCc2ccccc21`, which Potency [1] is on record?
A: inactive

Q: And the Potency [2]?
A: inactive

Q: And the Potency [3]?
A: inactive

Q: What about the Potency [4] of the same compound?
A: inactive

Q: What about the Potency [5] of the same compound?
A: inactive

Q: What about the Potency [6] of the same compound?
A: inactive

Q: What about the Potency [7] of the same compound?
A: inactive

Q: And the Potency [8]?
A: inactive

Q: And the outcome [9]?
A: inactive

Q: What about the Potency [11] of the same compound?
A: inactive

Q: And the Potency [12]?
A: inactive

Q: What about the Potency [13] of the same compound?
A: inactive

Q: And the Potency [20]?
A: inactive

Q: And the outcome [14]?
A: inactive

Q: And the Potency [15]?
A: inactive

Q: And the Potency [16]?
A: inactive

Q: What about the Potency [17] of the same compound?
A: inactive

Q: What about the Potency [18] of the same compound?
A: inactive

Q: What about the Potency [19] of the same compound?
A: inactive
